Measurements: PubChem BioAssay (EPA / NIEHS)
“And” between values parts separate entries of the source, which are not always exact repeats. Equal entries are not always repeated. Inconclusive results are not listed. The source holds several records for some structures; these can differ, active in one and inactive in another. The source made the active and inactive calls. The calls were made as follows: active = hit-call score of the fitted dose curve at least 0.9, where 1 is the maximum; inconclusive = response in the unintended direction; inactive = score below 0.9.

Assays:
[1] = target: T1, Estrogen receptor (Homo sapiens) + Estrogen receptor beta (Homo sapiens) (UniProt P03372+Q92731); assay: OT_ER_ERaERb_0480: Odyssey Thera (OT) 8-hour HEK293T Protein-Complementation Assay for Estrogen Receptor-alpha/-beta Heterodimer (AID 2283352)
Outline: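 Compound added to HEK293T cells carrying split-reporter-tagged ER-alpha and ER-beta LBDs, incubated 8 hours, then imaged by laser scanning cytometer. Signal rise in nucleus, or nucleus and cytoplasm, over vehicle was fitted in the positive direction.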

[2] = target: Androgen Receptor/SRC-1 Co-activator, AR (gene 367) (UniProt P10275); assay: OT_AR_ARSRC1_0960: Odyssey Thera (OT) 16-hour HEK293T Protein-Complementation Assay for Androgen Receptor/SRC-1 Co-activator (AID 2283353);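 also: actives raise the signal above DMSO so potency reflects increased AR and SRC-1 complex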
Outline: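 Endpoint is gain-of-signal N/C fluorescence ratio in the 488 nm channel versus DMSO, from at least 400 cells per image, measured 16 h post-dosing. Cells: HEK293T stably carrying split-Venus AR/SRC-1 complementation constructs.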

[3] = target: Androgen Receptor/SRC-1 Co-activator, AR (gene 367) (UniProt P10275); assay: OT_AR_ARSRC1_0480: Odyssey Thera (OT) 8-hour HEK293T Protein-Complementation Assay for Androgen Receptor/SRC-1 Co-activator (AID 2283354);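 also: hits raise the complementation signal above DMSO so AC50 marks enhancers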
Outline: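 After 8 h dosing, stably expressing HEK293T cells with split-Venus AR/SRC-1 fusions were imaged (488, 635nm). The 488nm N/C ratio per image gave the endpoint, analysed in the positive direction against DMSO.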

[4] = target: T1, Estrogen receptor (Homo sapiens) + Estrogen receptor beta (Homo sapiens); assay: OT_ER_ERaERb_1440: Odyssey Thera (OT) 24-hour HEK293T Protein-Complementation Assay for Estrogen Receptor-alpha/-beta Homodimer (AID 2283356);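 also: heteromer of ER alpha and ER beta binding domains; hits raise reporter fluorescence and both agonists and antagonists give an increase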
Outline: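 Stable HEK293T PCA line, ERα LBD 310-547 + ERβ LBD 263-489 fused to reporter fragments; 24 h treatment; fluorescence read by laser scanning cytometry; positive fitting direction relative to DMSO.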

[5] = target: PGR (gene 5241) (UniProt P06401); assay: NVS_NR_hPR: NovaScreen (NVS) Nuclear Receptor Binding Assay for human Progestron Receptor (PR) (AID 2283360);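 also: active means loss of bound radioligand signal versus DMSO baseline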
Outline: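 Competitive displacement of a labelled radioligand from T47D-derived receptor protein is measured in a cell-free format. Initial testing uses 25 uM in duplicate, with positive and negative controls on every plate.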

[6] = target: Estrogen receptor (Homo sapiens) (UniProt P03372); assay: OT_ER_ERaERa_0480: Odyssey Thera (OT) 8-hour HEK293T Protein-Complementation Assay for Estrogen Receptor-alpha/-alpha Homodimer (AID 2283351);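 also: rise in fluorescence from reassembled reporter fragments on ERα LBD homodimer in nucleus or whole cell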
Outline: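 HEK293T cells stably expressing a PCA pair of ER alpha LBD (residues 310-547) were dosed for 8 hours. The gain in fluorescence intensity, nuclear for agonists and whole-cell for antagonists, was measured by laser scanning cytometry against DMSO vehicle.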

[7] = target: Retinoic acid receptor alpha (Homo sapiens) (UniProt P10276); assay: NVS_NR_hRAR_Antagonist: NovaScreen (NVS) Nuclear Receptor Binding Assay for human Retinoic Acid Alpha Receptor Antagonism (RAR) (AID 2283358)
Outline: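 Chemicals were first tested in duplicate at 25 uM, then actives in concentration series, in a cell-free TR-FRET antagonist binding format. Measurements were taken 2 hours after dosing and loss of signal was evaluated against DMSO controls.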

[8] = target: Glucocorticoid receptor (Homo sapiens) (UniProt P04150); assay: NVS_NR_hGR: NovaScreen (NVS) Nuclear Receptor Binding Assay for human Glucocorticoid Receptor (GR) (AID 2283363);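 as to AC50: activity is loss of specific radioligand binding signal relative to DMSO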
Outline: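 Single-readout cell-free binding: radioligand plus extracted receptor, 16-hour dosing, filter radiodetection; 25 uM duplicate primary, concentration series secondary.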

[9] = target: guinea pig Sigma Receptor, Non-selective Binding, SIGMAR1 (gene 100135589) (UniProt Q60492); assay: NVS_OR_gSIGMA_NonSelective: NovaScreen (NVS) Nuclear Receptor Binding Assay for guinea pig Sigma Receptor, Non-selective Binding (AID 2283367)
Outline: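 Test chemicals were screened in duplicate at 25 uM, then in concentration series if active, against radioligand binding to guinea pig brain membranes; filtration and scintillation counting at 1 h measured remaining bound ligand.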

[10] = target: Peroxisome proliferator-activated receptor gamma (Homo sapiens) (UniProt P37231); assay: NVS_NR_hPPARg: NovaScreen (NVS) Nuclear Receptor Binding Assay for human Peroxisome Proliferator-activated Receptor gamma (PPARg) (AID 2283370)
Outline: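 Chemicals were tested first in duplicate at 25 uM, then in concentration series if active. Binding to cell-free PPARg protein was measured by fluorescence polarization after 2 h, with loss of signal scored against DMSO.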

[11] = target: rat Mineralocorticoid Receptor (MR), Nr3c2 (gene 25672) (UniProt P22199); assay: NVS_NR_rMR: NovaScreen (NVS) Nuclear Receptor Binding Assay for rat Mineralocorticoid Receptor (MR) (AID 2283355)
Outline: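 Single-concentration duplicate screen (25 uM) of radioligand binding in adrenalectomized rat brain supernatant; scintillation detection 24 h after dosing. Positive and negative controls ran on each plate, and confirmed actives went to concentration-response.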

[12] = target: Nuclear receptor subfamily 1 group I member 2 (Homo sapiens) (UniProt O75469); assay: NVS_NR_hPXR: NovaScreen (NVS) Nuclear Receptor Binding Assay for human Pregnane X Receptor (PXR) (AID 2283365);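 also: a drop in FRET signal versus DMSO baseline means the compound binds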
Outline: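 Human PXR protein, cell-free; compound added, incubated 2 h, TR-FRET read. Signal decrease vs DMSO = binding. Screened 25 uM duplicate, actives re-run as dilution series.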

[13] = target: human Peroxisome Proliferator-activated Receptor alpha (PPARa), PPARA (gene 5465) (UniProt Q07869); assay: NVS_NR_hPPARa: NovaScreen (NVS) Nuclear Receptor Binding Assay for human Peroxisome Proliferator-activated Receptor alpha (PPARa) (AID 2283359);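 also: activity means loss of TR-FRET signal versus DMSO baseline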
Outline: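 One-hour incubation, cell-free extracted protein, TR-FRET binding readout; signal loss vs DMSO scored. Screen: 25 uM duplicates, confirmatory dose series for actives.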

[14] = tested on: guinea pig Dopamine Transporter (DAT), gene 100714898; assay: NVS_TR_gDAT: NovaScreen (NVS) Transporter Assay for guinea pig Dopamine Transporter (DAT) (AID 2283369);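 also: active compounds lower bound radioligand signal relative to DMSO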
Outline: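 Scintillation counts of filter-retained radioligand report binding to guinea pig striatal membranes after 2 h. Activity scored as signal loss relative to DMSO, first at 25 uM in duplicate, then in concentration series to 50 uM.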

[15] = target: Retinoic acid receptor alpha (Homo sapiens) (UniProt P10276); assay: NVS_NR_hRARa_Agonist: NovaScreen (NVS) Nuclear Receptor Binding Assay for human Retinoic Acid Alpha Receptor Agonism (RAR) (AID 2283361)
Outline: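 Compounds screened at 25 uM, duplicate, then in concentration series if active. Detection: TR-FRET gain of signal versus DMSO after 2 h with cell-free extracted RARα.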

[16] = target: rat Androgen Receptor (AR), Ar (gene 24208) (UniProt P15207); assay: NVS_NR_rAR: NovaScreen (NVS) Nuclear Receptor Binding Assay for rat Androgen Receptor (AR) (AID 2283366)
Outline: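 Actives from a duplicate single-concentration (25 uM) primary run went on to concentration series. Displacement of radioligand was counted by filtration and scintillation, 18 h post-dose, using prostate extracts from testosterone-pretreated rats, with DMSO as baseline.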

[17] = target: human Adenosine Transporter (Adot), SLC29A1 (gene 2030) (UniProt Q99808); assay: NVS_TR_hAdoT: NovaScreen (NVS) Transporter Assay for human Adenosine Transporter (Adot) (AID 2283368)
Outline: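 Binding displacement on U937 extracted protein, read 1 h post-dose by filtration and scintillation counting. Primary duplicate test at 25 uM, then singleton concentration series with 50 uM top; DMSO baseline.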

[18] = tested on: rat Norepinephrine Transporter (NET), gene 83511; assay: NVS_TR_rNET: NovaScreen (NVS) Transporter Assay for rat Norepinephrine Transporter (NET) (AID 2283373)
Outline: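 Competitive radioligand displacement at the rat NET using forebrain membrane preparations, 1 h incubation, filter-based scintillation readout. Primary testing in duplicate at a single 25 uM concentration; confirmed actives retested across concentrations.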

Measured: AC50

Chain of human Adenosine Transporter (Adot), SLC29A1 (gene 2030) (Q99808 whole entry, looked up): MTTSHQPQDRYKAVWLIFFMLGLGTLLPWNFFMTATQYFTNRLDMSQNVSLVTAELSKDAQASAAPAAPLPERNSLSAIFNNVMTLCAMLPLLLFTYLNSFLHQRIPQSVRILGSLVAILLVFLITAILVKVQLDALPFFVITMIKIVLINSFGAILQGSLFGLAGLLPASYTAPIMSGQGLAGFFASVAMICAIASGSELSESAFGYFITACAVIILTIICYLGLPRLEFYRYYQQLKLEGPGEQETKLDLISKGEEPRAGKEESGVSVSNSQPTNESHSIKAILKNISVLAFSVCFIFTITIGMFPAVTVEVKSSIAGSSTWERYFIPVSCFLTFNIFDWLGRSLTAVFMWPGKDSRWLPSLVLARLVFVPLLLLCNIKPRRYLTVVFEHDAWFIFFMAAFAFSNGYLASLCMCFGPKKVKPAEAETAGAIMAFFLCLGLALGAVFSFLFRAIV
Chain of Androgen Receptor/SRC-1 Co-activator, AR (gene 367) (P10275 whole entry, looked up, the tested form may be a part): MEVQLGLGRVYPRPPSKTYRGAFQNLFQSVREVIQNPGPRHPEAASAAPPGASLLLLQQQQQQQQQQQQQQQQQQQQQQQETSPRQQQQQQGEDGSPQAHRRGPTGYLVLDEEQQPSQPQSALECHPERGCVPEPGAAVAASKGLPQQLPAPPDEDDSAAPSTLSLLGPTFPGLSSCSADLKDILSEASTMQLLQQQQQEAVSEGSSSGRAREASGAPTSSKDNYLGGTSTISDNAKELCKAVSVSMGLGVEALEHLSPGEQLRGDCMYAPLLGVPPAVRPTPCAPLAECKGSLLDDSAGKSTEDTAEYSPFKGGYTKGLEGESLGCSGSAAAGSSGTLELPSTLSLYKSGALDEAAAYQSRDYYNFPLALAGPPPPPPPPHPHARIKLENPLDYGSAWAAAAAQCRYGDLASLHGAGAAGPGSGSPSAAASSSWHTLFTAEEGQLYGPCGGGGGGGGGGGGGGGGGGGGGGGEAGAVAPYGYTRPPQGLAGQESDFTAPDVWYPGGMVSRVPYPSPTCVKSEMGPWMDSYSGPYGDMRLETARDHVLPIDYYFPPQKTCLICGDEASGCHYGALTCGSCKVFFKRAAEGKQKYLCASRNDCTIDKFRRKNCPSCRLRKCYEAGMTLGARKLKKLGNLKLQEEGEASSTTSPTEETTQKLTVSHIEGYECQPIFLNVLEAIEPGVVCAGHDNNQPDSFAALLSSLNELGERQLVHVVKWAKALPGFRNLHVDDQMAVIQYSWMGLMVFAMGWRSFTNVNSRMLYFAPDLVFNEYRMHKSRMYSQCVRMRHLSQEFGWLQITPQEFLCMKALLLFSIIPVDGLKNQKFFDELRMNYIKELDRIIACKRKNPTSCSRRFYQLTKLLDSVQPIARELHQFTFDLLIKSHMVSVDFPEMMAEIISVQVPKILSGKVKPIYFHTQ
Chain of PGR (gene 5241) (P06401 whole entry, looked up): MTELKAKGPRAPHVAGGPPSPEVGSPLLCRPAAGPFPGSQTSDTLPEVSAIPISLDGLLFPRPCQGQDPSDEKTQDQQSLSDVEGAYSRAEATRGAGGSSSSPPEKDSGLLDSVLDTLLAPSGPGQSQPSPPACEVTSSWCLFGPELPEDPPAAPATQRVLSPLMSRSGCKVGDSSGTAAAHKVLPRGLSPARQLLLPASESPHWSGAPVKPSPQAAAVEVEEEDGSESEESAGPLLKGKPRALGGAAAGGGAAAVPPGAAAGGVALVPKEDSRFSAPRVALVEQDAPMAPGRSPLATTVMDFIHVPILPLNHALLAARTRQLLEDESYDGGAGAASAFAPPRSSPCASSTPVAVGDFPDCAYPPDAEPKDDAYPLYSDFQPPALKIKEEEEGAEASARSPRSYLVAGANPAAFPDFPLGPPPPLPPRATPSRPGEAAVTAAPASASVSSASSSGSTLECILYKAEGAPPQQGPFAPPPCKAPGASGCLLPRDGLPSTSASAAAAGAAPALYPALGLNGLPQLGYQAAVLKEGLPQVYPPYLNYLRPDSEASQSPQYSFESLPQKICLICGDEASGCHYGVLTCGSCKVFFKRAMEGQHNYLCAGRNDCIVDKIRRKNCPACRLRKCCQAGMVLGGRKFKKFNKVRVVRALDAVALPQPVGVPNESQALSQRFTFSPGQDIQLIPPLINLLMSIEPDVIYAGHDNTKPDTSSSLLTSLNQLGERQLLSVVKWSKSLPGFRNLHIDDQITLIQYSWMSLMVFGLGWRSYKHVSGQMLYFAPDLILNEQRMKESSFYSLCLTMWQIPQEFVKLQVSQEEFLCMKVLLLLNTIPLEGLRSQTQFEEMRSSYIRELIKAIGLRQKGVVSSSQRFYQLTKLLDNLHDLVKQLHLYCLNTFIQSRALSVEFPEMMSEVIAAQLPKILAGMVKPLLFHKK
Chain of Retinoic acid receptor alpha (Homo sapiens) (P10276 whole entry, looked up): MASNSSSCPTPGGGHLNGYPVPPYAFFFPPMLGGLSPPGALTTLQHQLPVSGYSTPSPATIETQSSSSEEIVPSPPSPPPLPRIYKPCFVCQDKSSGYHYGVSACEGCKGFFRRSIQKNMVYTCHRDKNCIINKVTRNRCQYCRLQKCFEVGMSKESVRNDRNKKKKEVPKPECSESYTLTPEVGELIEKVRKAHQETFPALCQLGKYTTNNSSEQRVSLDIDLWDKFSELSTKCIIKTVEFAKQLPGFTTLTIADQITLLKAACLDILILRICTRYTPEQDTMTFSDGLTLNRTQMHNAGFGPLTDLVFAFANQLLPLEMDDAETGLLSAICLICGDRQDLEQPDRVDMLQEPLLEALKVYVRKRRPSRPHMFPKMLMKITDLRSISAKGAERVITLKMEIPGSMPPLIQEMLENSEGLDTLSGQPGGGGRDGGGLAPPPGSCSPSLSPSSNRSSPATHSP
Chain of rat Androgen Receptor (AR), Ar (gene 24208) (P15207 whole entry, looked up): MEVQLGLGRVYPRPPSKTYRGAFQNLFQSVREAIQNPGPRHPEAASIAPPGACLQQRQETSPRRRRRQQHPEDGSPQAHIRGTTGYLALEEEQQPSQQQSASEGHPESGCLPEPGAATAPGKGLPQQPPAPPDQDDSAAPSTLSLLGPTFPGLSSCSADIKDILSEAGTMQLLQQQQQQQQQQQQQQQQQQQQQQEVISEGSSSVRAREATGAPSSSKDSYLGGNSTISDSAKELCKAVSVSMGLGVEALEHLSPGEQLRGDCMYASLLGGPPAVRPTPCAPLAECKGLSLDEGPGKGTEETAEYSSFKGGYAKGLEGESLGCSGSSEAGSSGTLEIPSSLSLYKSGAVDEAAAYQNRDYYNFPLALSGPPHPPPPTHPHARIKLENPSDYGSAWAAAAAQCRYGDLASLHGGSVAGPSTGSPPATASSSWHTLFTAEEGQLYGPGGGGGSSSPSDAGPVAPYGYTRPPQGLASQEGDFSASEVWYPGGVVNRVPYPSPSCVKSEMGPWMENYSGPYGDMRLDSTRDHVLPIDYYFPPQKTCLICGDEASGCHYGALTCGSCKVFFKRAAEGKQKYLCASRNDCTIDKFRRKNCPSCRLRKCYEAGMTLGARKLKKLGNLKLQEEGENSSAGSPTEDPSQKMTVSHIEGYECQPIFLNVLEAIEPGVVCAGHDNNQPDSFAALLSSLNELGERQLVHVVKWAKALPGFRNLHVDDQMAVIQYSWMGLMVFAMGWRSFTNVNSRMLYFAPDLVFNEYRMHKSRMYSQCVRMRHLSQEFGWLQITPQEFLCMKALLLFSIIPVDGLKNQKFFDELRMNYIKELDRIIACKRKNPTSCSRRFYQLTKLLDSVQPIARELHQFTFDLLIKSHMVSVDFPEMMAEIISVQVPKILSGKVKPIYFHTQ
Chain of Peroxisome proliferator-activated receptor gamma (Homo sapiens) (P37231 whole entry, looked up): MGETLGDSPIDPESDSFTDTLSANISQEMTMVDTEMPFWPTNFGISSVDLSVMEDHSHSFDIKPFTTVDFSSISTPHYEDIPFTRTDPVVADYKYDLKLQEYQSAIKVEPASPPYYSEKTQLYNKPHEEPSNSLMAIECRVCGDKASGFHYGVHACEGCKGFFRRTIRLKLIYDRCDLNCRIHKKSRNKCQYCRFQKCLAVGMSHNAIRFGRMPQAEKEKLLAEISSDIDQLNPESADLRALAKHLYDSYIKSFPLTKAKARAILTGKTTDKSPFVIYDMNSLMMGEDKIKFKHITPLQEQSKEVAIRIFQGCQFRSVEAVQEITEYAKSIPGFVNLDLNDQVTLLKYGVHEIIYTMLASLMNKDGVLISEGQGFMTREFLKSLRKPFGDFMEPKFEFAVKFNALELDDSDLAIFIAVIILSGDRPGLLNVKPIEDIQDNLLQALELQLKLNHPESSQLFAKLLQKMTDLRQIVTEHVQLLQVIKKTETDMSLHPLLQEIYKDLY
Chain of Estrogen receptor (Homo sapiens) (P03372 whole entry, looked up, the tested form may be a part): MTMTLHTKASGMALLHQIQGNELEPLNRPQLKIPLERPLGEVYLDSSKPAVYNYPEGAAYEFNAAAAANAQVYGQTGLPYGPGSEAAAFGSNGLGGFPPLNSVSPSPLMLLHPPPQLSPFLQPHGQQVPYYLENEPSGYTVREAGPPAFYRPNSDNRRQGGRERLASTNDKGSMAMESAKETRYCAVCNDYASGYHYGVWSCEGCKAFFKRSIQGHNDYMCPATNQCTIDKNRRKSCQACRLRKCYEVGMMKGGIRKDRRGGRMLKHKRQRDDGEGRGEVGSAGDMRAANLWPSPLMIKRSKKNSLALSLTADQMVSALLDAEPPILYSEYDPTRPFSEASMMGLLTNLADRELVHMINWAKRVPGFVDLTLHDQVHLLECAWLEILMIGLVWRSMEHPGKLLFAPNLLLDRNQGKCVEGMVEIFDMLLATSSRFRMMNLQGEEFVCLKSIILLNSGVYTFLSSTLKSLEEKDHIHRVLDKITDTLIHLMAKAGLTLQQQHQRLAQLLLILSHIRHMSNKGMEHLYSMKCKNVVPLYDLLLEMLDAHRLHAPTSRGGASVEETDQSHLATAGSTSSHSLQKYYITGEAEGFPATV
Chain of guinea pig Sigma Receptor, Non-selective Binding, SIGMAR1 (gene 100135589) (Q60492 whole entry, looked up): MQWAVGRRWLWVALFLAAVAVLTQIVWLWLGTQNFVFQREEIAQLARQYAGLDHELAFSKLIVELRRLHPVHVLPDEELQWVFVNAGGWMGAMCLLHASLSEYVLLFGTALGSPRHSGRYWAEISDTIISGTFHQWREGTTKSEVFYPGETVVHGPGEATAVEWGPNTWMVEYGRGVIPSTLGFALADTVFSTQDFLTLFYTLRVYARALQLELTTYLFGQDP

C[C@H]1[C@H](c2ccc(Cl)cc2)SC(=O)N1C(=O)NC1CCCCC1
active: [2] 67.7 µM
inactive: [1] | [3] | [4] | [5]

CC[C@H](C)[C@H]1O[C@]2(C=C[C@@H]1C)C[C@@H]1C[C@@H](C/C=C(\C)[C@@H](O[C@H]3C[C@H](OC)[C@@H](O[C@H]4C[C@H](OC)[C@@H](O)[C@H](C)O4)[C@H](C)O3)[C@@H](C)/C=C/C=C3\CO[C@@H]4[C@H](O)C(C)=C[C@@H](C(=O)O1)[C@]34O)O2 (tested in a mixture with another compound)
active: [7] 12.2 µM | [8] 8.5 µM
inactive: [6] | [5] | [9] | [10]

CNC(=O)CSP(=S)(OC)OC
active: [5] 6.3 µM
inactive: [6] | [11] | [4] | [10]

C#CCN1C(=O)COc2cc(F)c(N3C(=O)C4=C(CCCC4)C3=O)cc21
inactive: [6] | [2] | [3] | [4]

CC(C)(C)C(O)/C(=C\c1ccc(Cl)cc1Cl)n1cncn1 (centres undefined)
active: [5] 0.667 µM | [12] 0.281 µM | [9] 1.25 µM
inactive: [6] | [4] | [10]

CC(C)(C)C(O)C(Oc1ccc(Cl)cc1)n1cncn1 (centres undefined)
active: [12] 25 µM | [14] 1.08 µM and 1.75 µM and 869 nM
inactive: [7] | [13] | [5] | [10]

Oc1ccc(Cl)cc1Cc1ccccc1
inactive: [7] | [13] | [15] | [17] | [14] | [10]
active: [2] 50.5 µM | [3] 63.2 µM | [5] 16.5 µM [middle of 6 runs] | [16] 12.3 µM [middle of 6 runs] | [17] 39.8 µM and 25.2 µM and 36.3 µM | [14] 12.8 µM [middle of 5 runs] | [18] 18.6 µM [middle of 6 runs]

Cc1[nH]c(=O)n(C(C)(C)C)c(=O)c1Cl
inactive: [6] | [2] | [3]

Oc1cc(Cl)ccc1Oc1ccc(Cl)cc1Cl
inactive: [11] | [8] | [10]
active: [14] 25.5 µM and 25 µM | [10] 11.6 µM and 16.2 µM and 6.67 µM | [18] 13.7 µM [middle of 4 runs]
